Legend:
Assay in all cases: PBM binding z-score (relative to random genomic background probes); higher = stronger binding; sequences stand for … in GC…GCGATTGACAGCGTAGAATGAAGG
[1] = tested on: FXR:RXRa (NR concentration 270 nM, RXRa partner concentration 90 nM)
Procedure, shortened: (§1)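 Scanned fluorescence from custom Agilent 4×180K protein-binding microarrays was regression-normalized. Binding z-scores use random background probes as reference. Ligand-free nuclear receptor dimers were incubated on the arrays for 1 h and detected with antibodies against each partner (one per run).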

[2] = tested on: LXRa:RXRa (NR concentration 270 nM, RXRa partner concentration 90 nM)
Procedure, shortened: as §1

[3] = tested on: LXRa homodimer (NR concentration 270 nM)
Procedure, shortened: as §1

[4] = tested on: LXRb:RXRa (NR concentration 270 nM, RXRa partner concentration 90 nM)
Procedure, shortened: as §1

[5] = tested on: LXRb homodimer (NR concentration 270 nM)
Procedure, shortened: as §1

[6] = tested on: PPARa:RXRa (NR concentration 270 nM, RXRa partner concentration 90 nM)
Procedure, shortened: as §1

[7] = tested on: PPARg:RXRa (NR concentration 180 nM, RXRa partner concentration 90 nM)
Procedure, shortened: as §1

[8] = tested on: PPARg:RXRa 270nM:90nM, anti-RXR (NR concentration 270 nM, RXRa partner concentration 90 nM)
Procedure, shortened: as §1

[9] = tested on: PPARg:RXRa 30nM:10nM, anti-RXR (NR concentration 30 nM, RXRa partner concentration 10 nM)
Procedure, shortened: as §1

[10] = tested on: PPARg:RXRa 90nM:30nM, anti-RXR (NR concentration 90 nM, RXRa partner concentration 30 nM)
Procedure, shortened: as §1

[11] = tested on: PPARg:RXRa DBDmut IVT, anti-RXR (DBD mutation: RXRa K156A/R161A, NR concentration 270 nM, RXRa partner concentration 90 nM)
Procedure, shortened: as §1

[12] = tested on: PPARg:RXRa IVT, anti-PPARg (NR concentration 270 nM, RXRa partner concentration 90 nM)
Procedure, shortened: as §1

[13] = tested on: PPARg DBDmut:RXRa IVT, anti-PPARg (DBD mutation: PPARg1 K132A/R137A, NR concentration 270 nM, RXRa partner concentration 90 nM)
Procedure, shortened: as §1

[14] = tested on: PPARg DBDmut IVT, anti-PPARg (DBD mutation: PPARg1 K132A/R137A, NR concentration 270 nM)
Procedure, shortened: as §1

[15] = tested on: PPARg homodimer (NR concentration 180 nM)
Procedure, shortened: as §1

[16] = tested on: PXR:RXRa (NR concentration 270 nM, RXRa partner concentration 90 nM)
Procedure, shortened: as §1

[17] = tested on: PXR homodimer (NR concentration 270 nM)
Procedure, shortened: as §1

[18] = tested on: RARa:RXR (NR concentration 270 nM, RXRa partner concentration 90 nM)
Procedure, shortened: as §1

[19] = tested on: RARa homodimer (NR concentration 270 nM)
Procedure, shortened: as §1

[20] = tested on: RARb:RXRa (NR concentration 270 nM, RXRa partner concentration 90 nM)
Procedure, shortened: as §1

| Sequence | PBM binding z-score [1] | PBM binding z-score [2] | PBM binding z-score [3] | PBM binding z-score [4] | PBM binding z-score [5] | PBM binding z-score [6] | PBM binding z-score [7] | PBM binding z-score [8] | PBM binding z-score [9] | PBM binding z-score [10] | PBM binding z-score [11] | PBM binding z-score [12] | PBM binding z-score [13] | PBM binding z-score [14] | PBM binding z-score [15] | PBM binding z-score [16] | PBM binding z-score [17] | PBM binding z-score [18] | PBM binding z-score [19] | PBM binding z-score [20] |
| --- | --- | --- | --- | --- | --- | --- | --- | --- | --- | --- | --- | --- | --- | --- | --- | --- | --- | --- | --- | --- |
| GCTTGTAGACCAAGGTTAAGAAAGACTAAGCTAA | -0.248 | 0.608 | -0.357 | 0.335 | -0.903 | 1.16 | 0.792 | 1.61 | 0.387 | 1.17 | 1.25 | 0.819 | 0.464 | 0.161 | -0.164 | 0.252 | -0.358 | 0.313 | 0.313 | 0.654 |
| CGTCCAAGGTCAAAGGTCAGTGCAGAGATGACGG | 8.41 | 7.01 | 3.67 | 6.47 | 1.91 | 7.1 | 10.5 | 9.08 | 8.16 | 9.41 | 3.55 | 5.49 | 1.33 | 1.29 | 4.31 | 7.08 | 2.79 | 9.23 | 3.59 | 5.77 |
| ACTAGTTGGTCAGCTGAGGTCACTCACAATTCGG | 2.19 | 2.57 | 1.98 | 2.87 | 0.671 | 3.26 | 1.04 | 1.68 | 0.169 | 1.19 | 1.45 | 2.35 | 0.323 | 0.891 | 1.61 | 4.97 | 1.53 | 3.69 | 0.562 | 3.34 |
| GGAACGAGGGCAGAGTTGATAGCATCTGTCGACG | -0.283 | -0.148 | -0.653 | -0.244 | -0.788 | 2.39 | 4.04 | 5.15 | 3.38 | 4.85 | 2.1 | 2.85 | 0.19 | -0.602 | 0.635 | -0.0229 | -0.145 | -0.365 | -0.977 | 1.68 |
| TCTGCTAGATCAACGATGGTCAGCTAATCTGCTA | -1.43 | -0.641 | -1.29 | -0.993 | -1.05 | -0.231 | -0.175 | 0.492 | 1.39 | 1.14 | 0.608 | -0.401 | -0.179 | -0.566 | -1.56 | -0.434 | -1.18 | -0.57 | -1.3 | -0.346 |
| CCTGCTAGGTCAATGGTCACCTAAAGCAGCTCGC | 3.09 | 2.46 | 0.104 | 1.86 | -0.189 | 3.68 | 5.66 | 5.88 | 3.3 | 5.26 | 3.93 | 4.42 | 0.106 | -0.848 | 1.21 | 1.24 | -0.353 | 2.13 | -0.122 | 3.96 |
| GTACCAAGGTGAATAGGTCATTGATGAGTAGGCG | 2.6 | 2.66 | 1.28 | 2.14 | -0.295 | 3.87 | 3.39 | 3.52 | 1.55 | 2.85 | 3.17 | 4.04 | 0.503 | 0.284 | 4.15 | 2.62 | 0.883 | 4.41 | 1.5 | 3.56 |
| TCATAAAGGTAATACAGGTGAAAGTCGGCATCTA | 1.53 | 2.4 | 0.378 | 1.49 | 0.311 | 2.48 | 1.23 | 3 | 4.29 | 3.61 | 3.29 | 2.39 | 0.311 | 0.578 | 1.44 | 1.05 | 0.48 | 1.52 | 0.815 | 1.43 |
| ATCGAAAGGTCGAGGTGAGAATAGAGAAAGGGAA | 4.1 | 3.48 | 0.181 | 2.84 | 0.399 | 4.79 | 3.58 | 3.93 | 1.56 | 2.64 | 0.541 | 2.39 | 1.22 | 0.93 | 0.599 | 2.36 | 0.337 | 3.52 | 0.51 | 4.16 |
| CCTTACGAGTCACTCCAGGTTATAGCATCGGAGT | 1.35 | 4.98 | 1.69 | 1.55 | 0.939 | 0.751 | 0.539 | 0.0713 | -0.0643 | -0.0945 | 0.574 | 0.424 | 0.623 | 0.364 | 1.41 | 1.2 | 1.12 | 0.999 | 1.56 | 0.664 |
| TCAGACAGGTGAAGGTATCTCAGGTACGCAGTCG | 0.108 | 0.719 | -0.00263 | 0.477 | -0.0583 | 0.944 | 0.741 | 2.22 | 3.93 | 3.03 | 2.51 | 0.967 | -0.232 | 0.111 | 0.602 | 0.375 | 0.13 | 0.509 | 0.153 | 1.08 |
| CGCCCAAGGTCAAAGGTCAGTGAAGAGATGACGG | 8.13 | 6.57 | 3.09 | 6.44 | 1.72 | 7.07 | 10.1 | 8.16 | 7.42 | 8.6 | 3.58 | 5.36 | 0.645 | 0.0371 | 3.28 | 7.03 | 1.41 | 8.49 | 1.99 | 6.04 |
| ATCTCTAGGTAAAAGTTCAATGAATCCCGAGGAT | 1.81 | 2.65 | 2.7 | 2.03 | 1.14 | 4.88 | 8.83 | 8.49 | 8.81 | 9.69 | 2.16 | 4.28 | 1.95 | 1.61 | 2.08 | 3.09 | 2.8 | 2.86 | 1.09 | 2.64 |
